Measurements published in PubChem BioAssay (NCI).
About 79,000 compounds went through this panel and 15% of them were active in at least one assay; those are over-represented in the sample as a whole. Activity calls are given as the source filed them. Cut-off read from the data, not from the text of the source: active = growth inhibition above about 70%; inactive = the rest.

Assays:
[1] = NCI Yeast Anticancer Drug Screen. Data for the rad50 strain (AID 155);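 note: 0% = growth of vehicle-only cultures of the same strain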; conditions: S. cerevisiae rad50 strain growth inhibition; at 50.0 µM; stronger effect = higher value
Summary of the method: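 Readout: growth inhibition relative to vehicle-treated cultures. Compound exposure was carried out in a genetically defined yeast strain deficient in DNA damage repair.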

[2] = NCI Yeast Anticancer Drug Screen. Data for the mec2-1 strain (AID 157); conditions: S. cerevisiae mec2-1 strain, at 50.0 µM, stronger effect = higher value
Summary of the method: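 Compounds were applied to mec2-1 yeast cells. Their growth was then compared with that of vehicle-treated cultures to give growth inhibition.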

[3] = NCI Yeast Anticancer Drug Screen. Data for the sgs1 mgt1 strain (AID 161);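 note: 0% = growth of cultures given vehicle only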; conditions: S. cerevisiae sgs1 mgt1 strain, at 50.0 µM, stronger effect = higher value
Summary of the method: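 Percent growth inhibition was derived by comparing compound-exposed mutant yeast with vehicle-exposed cultures. The strain carries alterations in DNA damage repair.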

[4] = NCI Yeast Anticancer Drug Screen. Data for the cln2 rad14 strain (AID 165);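 note: 0% = growth equal to vehicle treated cultures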; conditions: S. cerevisiae cln2 rad14 strain, at 50.0 µM, stronger effect = higher value
Summary of the method: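 Strain: cln2 rad14 yeast, altered in cell cycle control and DNA damage repair. Read-out: growth inhibition vs vehicle.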

[5] = NCI Yeast Anticancer Drug Screen. Data for the bub3 strain (AID 167); conditions: S. cerevisiae bub3 mutant strain, at 50.0 µM, stronger effect = higher value
Summary of the method: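 Readout: yeast growth inhibition, expressed relative to vehicle-only wells. The test organism is a mutant strain from a panel with lesions in DNA repair or checkpoint genes.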

[6] = NCI Yeast Anticancer Drug Screen. Data for the mlh1 rad18 strain (AID 175); conditions: S. cerevisiae mlh1 rad18 strain growth inhibition; at 50.0 µM; stronger effect = higher value
Summary of the method: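 A repair-deficient yeast strain is exposed to test compound, and growth is scored relative to vehicle-treated controls.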

Measured: growth inhibition

O=C(/C=C/c1ccccc1)NC(=S)Nc1ccccc1F
inactive: [1] 12.1% | [2] -3.1% | [3] -23.9% | [4] -12.4% | [5] 29.7% | [6] 20.6%

Cc1cc(C)nc(NC(=O)c2cc(C(=O)O)c(C(=O)Nc3cc(C)cc(C)n3)cc2C(=O)O)c1
inactive: [1] -20.3% | [2] -3.1% | [3] -18.8% | [4] -27.6% | [5] 3.25% | [6] -23.9%

Cc1ccc(C(C)(C)C)c2oc(=O)cc(C)c12
inactive: [1] 20.2% | [2] 8.75% | [3] 12.9% | [4] 5% | [5] 5.05% | [6] 19.8%

O=C(NCO)NCOCn1c(=O)n(CO)c(=O)n(CO)c1=O
inactive: [1] 5.05% | [2] -22.6% | [3] -2.5% | [4] 29.9% | [5] 9.7% | [6] -15.9%

Cc1nc(-c2cc3c(ccc4ccccc43)oc2=O)cs1
inactive: [1] 21.5% | [2] -8.85% | [3] -4.45% | [4] 25.8% | [5] -4.4% | [6] -21.5%

CN(C)CC1CN(C)CC(CN(C)C)C1(O)C(C(=O)N(C)C)c1ccccc1 (stereo not drawn)
inactive: [2] 50% | [3] 65.2% | [4] 36.4% | [5] 49.7% | [6] 62.2%
active: [1] 75.2%

Cc1cccc(C(N)=O)c1
inactive: [1] 22.6% | [2] 6.7% | [3] 3.3% | [4] -4.75% | [5] 8.95% | [6] 32.9%

CC(=O)Nc1cc(F)c(N=Nc2ccc([N+](=O)[O-])cc2)c(F)c1
inactive: [1] -9.5% | [2] -3.45% | [3] 22.1% | [4] -38.2% | [5] -28.1% | [6] -10.3%

CC(Cc1cccc2ccccc12)(C(=O)O)C(=O)O
inactive: [1] 7.15% | [2] -4.1% | [3] 11.5% | [4] -14.2% | [5] -7.5% | [6] 0.05%

O=[N+]([O-])c1cccc(NSNc2cccc([N+](=O)[O-])c2)c1
inactive: [1] 18.1% | [2] 23.9% | [3] 25.6% | [4] 23.1% | [5] 6.45% | [6] 11%

CC(=O)Nc1cnc2c(nc3cc(C)ccn32)c1C
inactive: [1] -5% | [2] -9.1% | [3] -19.9% | [4] -9.55% | [5] -0.7% | [6] -10.2%

CNc1nc(C(F)(F)F)nc2[nH]ncc12
inactive: [1] 5.15% | [2] 17.9% | [3] -7.65% | [4] -16.9% | [5] -20.6% | [6] -20.9%

CNC1(C(=O)O)CCCCC1
inactive: [1] -0.35% | [2] -4.65% | [3] -2% | [4] 4.6% | [5] 4.85% | [6] -2.2%

O=S1C=Cc2ccccc21 (stereo not drawn)
inactive: [1] 9.8% | [2] 20.6% | [3] 13.1% | [4] 5.8% | [5] -0.7% | [6] 7.1%

CCCCOC(=O)C1=NNC(=O)C1
inactive: [1] -17.6% | [2] -17.9% | [3] -11.9% | [4] -10.1% | [5] -12.3% | [6] -11.9%

CNC(=O)CCC(NC(=O)OC(C)(C)C)C(=O)NC(Cc1ccc(NC(=O)CCCCC(C)=O)cc1)C(=O)NCC(=O)NC (stereo not drawn)
inactive: [1] -18.3% | [2] 13.9% | [3] -0.25% | [4] 9.8% | [5] 3.75% | [6] -2.1%

C=CCOC(=O)C1CC=CCC1C(=O)OCC=C (stereo not drawn)
inactive: [1] -17.6% | [2] -26.9% | [3] -17.9% | [4] -15.2% | [5] -3.95% | [6] -9.8%

COc1ccc(/C=N\O[Si](C)(C)C(C)(C)C)cc1O[Si](C)(C)C(C)(C)C
inactive: [1] 31.9% | [2] 17.2% | [3] 21.9% | [4] 5.05% | [5] -3.25% | [6] 15.8%

COc1ccc(C)c2c1CCCC2
inactive: [1] -8.6% | [2] 9.75% | [3] -5.05% | [4] -60.2% | [5] -6.8% | [6] -14.5%

CCOc1ccccc1/C=N/NS(=O)(=O)c1ccc([N+](=O)[O-])cc1
inactive: [1] -19.2% | [2] -23.1% | [3] 2.55% | [4] -18.6% | [5] 12.9% | [6] -14.2%

CCn1c2ccccc2c2cc(N)c(N=Nc3ccc(-c4ccc(N)c(OC)c4)cc3OC)cc21
inactive: [1] 31.4% | [2] 0.65% | [3] 27.6% | [4] 28.8% | [5] -4% | [6] 29.8%

CC(=O)c1ccccc1Cc1cccc2c(Cl)cccc12
inactive: [1] 4.55% | [2] 6.05% | [3] 10.1% | [4] -0.95% | [5] 1.85% | [6] 18.6%

O=S(=O)(O)NNc1ccc(N=Nc2ccccc2)cc1
inactive: [1] 0.2% | [2] -12.9% | [3] -3.95% | [4] 11.3% | [5] -0.75% | [6] 4.75%

CC(C)(C)c1cc(C(=S)N2CCN(C(=S)c3cc(C(C)(C)C)c(O)c(C(C)(C)C)c3)CC2)cc(C(C)(C)C)c1O
inactive: [1] 4.05% | [2] -10.7% | [3] -10.9% | [4] -48.5% | [5] 2.45% | [6] -16.9%

O=C(COc1ccc(Cl)cc1)Nc1ccc(S(=O)(=O)O)c2ccccc12
inactive: [1] 9% | [2] 0.6% | [3] -12.4% | [4] -5% | [5] 1.65% | [6] 13.4%

CC1OC(=O)C(O)=C1O (stereo not drawn)
inactive: [1] -5.15% | [2] -10.6% | [3] -5.75% | [4] 8.75% | [5] 8.85% | [6] -20.6%

C(=C\c1ccc(-c2ccccc2)cc1)/c1ccc(-c2ccccc2)cc1
inactive: [1] -16.2% | [2] -19.9% | [3] 4.4% | [4] -5.3% | [5] -16.7% | [6] -16.4%

Cn1cc(C(=O)C2CCCCC2)ccc1=O
inactive: [1] -4.6% | [2] -11.8% | [3] -2.6% | [4] 15.9% | [5] -14.2% | [6] -19.3%

CC(C)[N+](=C1O[B-](c2ccccc2)(c2ccccc2)O[B-]1(c1ccccc1)[C+]1CCCCC1)C(C)C (stereo not drawn)
inactive: [1] -51.1% | [2] -4.45% | [3] 10.8% | [4] 19.8% | [5] 2.15% | [6] 2.2%

CC1N(/N=C/c2ccccc2)C(c2ccccc2)C(c2ccccc2)N1/N=C/c1ccccc1 (stereo not drawn)
inactive: [1] 11.4% | [2] 15% | [3] 17.2% | [4] 5.3% | [5] 1.75% | [6] 6.25%

CC=C=C(C)CN
inactive: [1] -6.4% | [2] -3.8% | [3] -9.6% | [4] -7.95% | [5] -6.25% | [6] -8.45%

C1CCC2(CC1)OCCO2
inactive: [1] -0.75% | [2] -37.9% | [3] -20.8% | [4] 1.3% | [5] -7.85% | [6] 0.6%

CC1CN(C(=S)Nc2ccccc2)CCN1c1ccccc1 (stereo not drawn)
inactive: [1] 4.15% | [2] -2.35% | [3] -4.15% | [4] -34.8% | [5] 9.3% | [6] -5.45%

CC(C)CC(O)(CC(C)C)C(CCC(=O)Nc1ccccc1)C(=O)Nc1ccccc1 (stereo not drawn)
inactive: [1] 26.1% | [2] 11.9% | [3] 1.9% | [4] -52.1% | [5] -8.5% | [6] 7.6%

O=C(ONC1CCC(CC2CCCCC2)CC1)c1ccccc1 (stereo not drawn)
active: [1] 98.5% | [2] 98.8% | [3] 99% | [4] 96.8% | [5] 98.2% | [6] 98.5%

Cc1nc(SCC(=O)Nc2ccc(Cl)cc2)c2sc(=S)n(-c3ccccc3)c2n1
inactive: [1] -14.2% | [2] 4.6% | [3] -1.25% | [4] 2.35% | [5] -4.4% | [6] 5.4%

COc1ccc(C2C/C(=N/O)c3ccccc3O2)cc1 (stereo not drawn)
inactive: [1] 16.6% | [2] -7.85% | [3] 5.85% | [4] -93.6% | [5] -7.75% | [6] 10.1%

CC(=O)Nc1ccc(S(=O)(=O)n2c(=O)oc3cc(Cl)ccc32)cc1
inactive: [1] 3.4% | [2] -2.6% | [3] 3.1% | [4] -2.4% | [5] 2.95% | [6] 13.5%
